Experimental data as given in ChEMBL document CHEMBL3433997, “St. Jude Leishmania screening dataset” (2016).

biological target: Solute carrier family 2, facilitated glucose transporter member 1 (Homo sapiens) (UniProt P11166); test: ST_JUDE_LEISH: Cytotoxicity at 2uM final concentration against transgenic Leishmania Mexicana promastigotes LmGLUT1 that are glucose transport deficient and complemented with the human glucose transporter GLUT1. Activity is measured by DNA content using SYBR green in vitro; type: functional
Sequence (P11166 whole entry): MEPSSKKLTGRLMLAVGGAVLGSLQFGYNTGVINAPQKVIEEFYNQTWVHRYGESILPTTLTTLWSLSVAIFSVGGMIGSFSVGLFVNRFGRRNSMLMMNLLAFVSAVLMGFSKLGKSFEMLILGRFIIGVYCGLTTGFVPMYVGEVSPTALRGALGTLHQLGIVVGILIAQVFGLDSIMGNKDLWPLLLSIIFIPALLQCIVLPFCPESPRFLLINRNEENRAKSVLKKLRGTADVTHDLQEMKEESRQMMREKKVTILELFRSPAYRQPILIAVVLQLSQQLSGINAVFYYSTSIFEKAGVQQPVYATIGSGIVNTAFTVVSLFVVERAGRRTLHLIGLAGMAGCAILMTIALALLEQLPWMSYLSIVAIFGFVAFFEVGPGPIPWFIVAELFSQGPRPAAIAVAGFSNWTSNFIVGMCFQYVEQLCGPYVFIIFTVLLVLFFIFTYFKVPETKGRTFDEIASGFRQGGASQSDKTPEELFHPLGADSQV

Row | Compound | inhibition [%]
1 | c1cc(CN2CCCCC2)cc(OCCCNc2ccnc3ccccc23)c1 | 18
2 | C[C@@H]([C@@H](CCCCc1ccccc1)C(=O)N[C@H](C(=O)Nc1cccnc1)C(C)(C)C)N(O)C=O | 0.14
3 | c1nc(CCNc2nc(Nc3ccc4c(c3)OCO4)nc(NC3CCCC3)n2)c[nH]1 | 1.6
4 | Cc1cc2c(cc1C(F)(F)F)N(C(=O)Nc1ccc(C(=O)NCCN3CCCC3)cc1)CC2 | 1.29
5 | Cc1ccc(NC(=O)NC2CCN(c3ccnc4cc(Cl)ccc34)C2)cc1 (stereo not given) | 0.94
6 | CN(C(=O)c1ccccc1)C1c2cc(C#N)ccc2OC(C)(C)C1O (stereo not given) | 0.42
7 | Fc1ccc2[nH]c(-c3ccc(-c4ccc(CNCc5cnn(-c6ccccc6)n5)cc4)cc3)nc2c1 | 1.68
8 | Cn1cncc1-c1cc2c(Nc3ccc(OCc4ccccc4)cc3)ncnc2cn1 | 4.63
9 | CC(C)N1CCN(C(CN2CCN(CCCOc3cccc4ccccc34)CC2)c2ccc(F)cc2)CC1 (stereo not given) | -1.68
10 | CC(=O)c1sc(NC(=O)Nc2ccc(C)cc2C)nc1C | 14
11 | CN1CCN(CC(=O)Nc2ccc(-c3ccc(-c4nc5cc(C(F)(F)F)ccc5[nH]4)s3)cc2)CC1 | -0.05
12 | CC(CCc1ccccc1)NCC(O)c1ccc2c(c1)S(=O)(=O)c1ccccc1N2 (stereo not given) | 1.67
13 | O=C(CCN1C(=O)c2ccccc2C1=O)N1CCN(CC=Cc2ccccc2)CC1 | -1.54
14 | O=C(Nc1cccc(-c2cccc(CN3CCCC3)c2)c1)c1cccc(Cl)c1 | 2.72
15 | CN1CCC(C(=O)N(Cc2ccc(-c3ccc(CNCCc4ccc(S(C)(=O)=O)cc4)cn3)cc2)C2Cc3ccccc3C2)CC1 | 0.67
16 | C=CCOC(=O)N1CCC(CNCc2ccc(-c3ccc(-c4nc5cc(C(F)(F)F)ccc5[nH]4)cc3)cc2)C1 (stereo not given) | 3.5
17 | CS(=O)(=O)CCNc1cc(N2CCc3ncnc(Nc4ccc(OCc5cccc(F)c5)c(Cl)c4)c3C2)ncn1 | -0.04
18 | CC(C)(C)c1ccc(-c2nc3c(ccc4nc(N)nc(N)c43)[nH]2)cc1 | -1
19 | COc1ccc(C2(CNCC(O)c3cccc([N+](=O)[O-])c3)CCCC2)cc1OC (stereo not given) | 2.7
20 | Oc1ccc(CCCNc2nc(NCc3ccccc3-c3ccccc3)nc(NC3CCNCC3)n2)cc1 | -1.61

Row | Compound | inhibition [%]
21 | CC(C)COc1ccc(C(O)C(CN2CCCCC2)c2ccccc2)cc1 (stereo not given) | 5.44
22 | CCn1cnc2c(N3CCCCS3(=O)=O)cc(C(=O)N[C@@H](Cc3ccccc3)[C@H](O)CNC3CCOCC3)cc21 | 3.99
23 | CC(C)C[C@H](NC(=O)OC(C)(C)C)C(=O)Nc1ccc(Cc2ccc(NC(=O)[C@H](CC(C)C)NC(=O)OC(C)(C)C)cc2)cc1 | 3.16
24 | COc1ccc2ncc(Cl)c(N3CCC(CCNCc4ccc5c(n4)NC(=O)CS5)CC3)c2c1 | 2.36
25 | O=C(N[C@H]1CCN(Cc2ccc(OCCCN3CCCCC3)cc2)C1)c1cc(Cl)cc(Cl)c1 | 1.71
26 | CCS(=O)(=O)c1ccc(-c2cnc3[nH]cc(-c4ccc(N)cc4)c3c2)cc1 | 16.2
27 | CC(C)n1ncc2c(C(=O)N3CCCc4ccccc43)cc(-c3ccccc3)nc21 | 4.46
28 | Cc1ccc(CON2C(=N)N=C(N)NC2(C)C)cc1C | 4.78
29 | Nc1ncc(-c2ccc(F)cc2)c2ccc(-c3cccc(F)c3)cc12 | 5.19
30 | CC(C)C[C@H](NC(=O)c1cc(-c2ccc(C(C)(C)C)cc2)no1)C(=O)O.CC(C)C[C@H](NC(=O)c1conc1-c1ccc(C(C)(C)C)cc1)C(=O)O | 1.21
31 | COc1ccc(CN2CCCN(Cc3cccc(C(=O)Nc4ccc(C(C)(C)C)cc4)c3)CC2)cc1 | 7.71
32 | COc1ccc2nccc([C@@H](O)CN3CCC(NCCOc4cccc(F)c4F)CC3)c2c1 | 4.54
33 | O=C(/C=C/c1ccc(Cl)c(Cl)c1)N1CCC(CCCN2CCC(c3c[nH]c4ccc(O)cc34)CC2)CC1 | 25.3
34 | O=C(NC1CC1)c1ccc(N2CCC(Cc3ccccc3)CC2)c([N+](=O)[O-])c1 | 0.6
35 | CCc1c(C(=O)NC2CCC(N3CCC(c4ccccc4OC)CC3)CC2)[nH]c2ccc(OC)cc12 (stereo not given) | 1.56
36 | Cc1cc2nc(-c3ccc(C(=O)NCc4cccc(C(F)(F)F)c4)cc3)[nH]c2cc1C | -0.3
37 | Cc1cccc(NC(=O)Nc2cccc(-c3ccc(-c4nc5cc(C(F)(F)F)ccc5[nH]4)cc3)c2)c1 | 5.86
38 | COc1ccc2nccc(N/N=C/c3cccc([N+](=O)[O-])c3)c2c1 | 3.18
39 | CC(C)Nc1nc(NC2CCCCC2)nc(N2CCCCCCC2)n1 | 19.3
40 | COc1cc(OC)c2c(C)cc(NCCCn3ccnc3)nc2c1 | 2.59
